S-ASM inh: Inhibitors of Secretory Acid Sphingomyelinase (S-ASM): qHTS. 0.006% of 340,000 active. placental ASM, HMU-PC fluorogenic substrate, 60 min. Potency, µM (series often up to 57.5 µM), inactives show top-dose activity change, negative = inhibition, actives largely listed as inhibitors; also: potency is read from the fitted curve at half-maximal effect
Target sequence (P17405 47-631 limits assumed): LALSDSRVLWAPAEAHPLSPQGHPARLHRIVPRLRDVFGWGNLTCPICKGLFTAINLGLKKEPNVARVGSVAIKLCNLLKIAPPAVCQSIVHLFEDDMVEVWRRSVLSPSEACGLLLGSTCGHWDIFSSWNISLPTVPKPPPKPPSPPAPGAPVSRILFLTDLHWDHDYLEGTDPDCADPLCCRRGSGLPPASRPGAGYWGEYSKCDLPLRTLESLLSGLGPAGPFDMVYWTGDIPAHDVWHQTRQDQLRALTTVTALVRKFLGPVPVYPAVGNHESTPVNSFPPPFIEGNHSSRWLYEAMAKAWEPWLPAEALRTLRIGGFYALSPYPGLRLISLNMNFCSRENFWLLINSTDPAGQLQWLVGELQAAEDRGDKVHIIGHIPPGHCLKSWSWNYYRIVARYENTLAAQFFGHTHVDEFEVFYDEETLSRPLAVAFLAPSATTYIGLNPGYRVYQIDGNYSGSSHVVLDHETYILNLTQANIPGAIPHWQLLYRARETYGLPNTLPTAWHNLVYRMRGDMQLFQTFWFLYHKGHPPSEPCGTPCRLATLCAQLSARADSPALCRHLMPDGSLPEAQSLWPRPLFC
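Steps: dispense placental human ASM, pin compound, wait 10 min at room temperature, add HMU-PC0 substrate at 9 uM final, incubate 60 min at 37 °C, add stop solution raising pH to 10, read fluorescence.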
IL1B secr inh: qHTS for Inhibitors of Inflammasome Signaling: IL-1-beta AlphaLISA Primary Screen | THP-1 LPS/ATP IL-1B secretion, AlphaLISA, 16 h; stronger effect = lower value | activity change, % at 57.5 µM | 4.7% of 360,000 active; in the data active = activity change below about -50%; inconclusive = mostly about -30% to -49%; also: % is scaled to controls: 0 for no effect and ±100 for the full control effect
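Secreted IL-1B measured by AlphaLISA bead assay after 16 h compound exposure of THP-1 cells; compounds (final up to 57.5 uM) added 1 h before LPS (250 ng/mL) and ATP (1.25 mM) stimulation; lower signal means less secretion.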
TDP1 cell noCPT: qHTS for Inhibitors of human tyrosyl-DNA phosphodiesterase 1 (TDP1): qHTS in cells in absence of CPT. AID 686978, 2013. Potency, µM (series often up to 46.2 µM), without a hit: at the top dose activity change, negative = growth inhibition, hits mostly inhibitors. 15% of 420,000 active. DT40 Tdp1-/- hTDP1 cells, no CPT, ATP luminescence, 48 h; also: potency is read from the fitted curve at half-maximal effect; % is scaled to controls: 0 for no effect and ±100 for the full control effect; nearly all actives have a fitted effect of over 55% in size
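Cells were dispensed at 400 per well, compounds added by pin tool, plates incubated ≥48 hr at 37 °C, then CellTiter-Glo added for 30 min at room temperature before luminescence reading. Line: DT40 Tdp1-/- complemented with hTDP1; camptothecin omitted.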
TGFb inhibitor: qHTS for Inhibitors of TGF-b. HepG2 CAGA-GFP TGF-b/SMAD3 reporter, GFP fluorescence, 18 h; TGF-beta stimulated, 500 pg/mL final. Potency, µM (highest dose often 46.1 µM), without a hit: top-dose activity, negative = inhibition, usual class: inhibitors. 1.2% of 410,000 active. AID 588855, 2011; also: potency is read from the fitted curve at half-maximal effect; % is scaled to controls: 0 for no effect and ±100 for the full control effect; nearly all actives have a fitted effect of over 65% in size
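HEPG2 CAGA-GFP, 1000 cells/well; 2 h settle, 37 C; cpd via pin tool; TGF-b 500 pg/mL final; 18 h, 37 C; GFP imaging ex488/em500-530; %Activity normalised to -TGF-b and +DMSO controls; CRC fit, curve class.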
HepG2 tox: qHTS for Inhibitors of TGF-b: Cytotox Counterscreen | HepG2 CAGA-GFP viability, ATP luminescence, 18 h | Potency, µM (series often up to 46.1 µM), without a hit: at the top dose activity change, negative = cytotoxicity, usual class: cytotoxic | 0.76% of 410,000 active | AID 588856, 2011; also: potency is read from the fitted curve at half-maximal effect
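CellTiter-Glo luminescence gave cytotoxicity after 18 hours at 37 degrees C. The cells were HepG2 CAGA-GFP in 1% FBS DMEM, stimulated with 500 pg/mL TGF-beta after compound addition. %Activity was normalised to no-cell wells (complete cell-killing) and DMSO (no toxicity), and curves were fitted and classified.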
TDP1 cell CPT: qHTS for Inhibitors of human tyrosyl-DNA phosphodiesterase 1 (TDP1): qHTS in cells in presence of CPT | AID 686979, 2013 | 12% of 420,000 active | chicken DT40 Tdp1-/-;hTDP1 cells + 20 nM CPT, ATP luminescence, 48 h | Potency, µM (doses to about 46.2 µM), for inactives: at the top dose activity change, negative = growth inhibition, usual class: inhibitors; also: potency is read from the fitted curve at half-maximal effect; % is scaled to controls: 0 for no effect and ±100 for the full control effect; nearly all actives have a fitted effect of over 55% in size
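Chicken DT40 Tdp1-/- cells stably complemented with human TDP1 were seeded at 400 cells/well in medium containing 20 nM camptothecin, exposed to pin-transferred compounds, and grown at 37 °C for at least 48 hr. Viability was read as ATP luminescence.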
Starred values were filed as active, the others as inactive; i = inactive; ? = inconclusive; . = no result given. Most compounds without a hit are left out; they make up all but 19% or so of the library. Unless noted, calls follow the shape of the dose curve; as a rule, active = well fitted curve in the direction sought with a large enough effect; inconclusive = small, poorly fitted or top-dose-only effect, or another doubt; inactive = no such curve, though single readings can be large; an effect the other way counts as inactive or inconclusive.

SMILES	S-ASM inh	IL1B secr inh	TDP1 cell noCPT	TGFb inhibitor	HepG2 tox	TDP1 cell CPT
Cc1coc2c(C)c3oc(=O)c(CCC(=O)N4CCCCC4)c(C)c3cc12	.	.	16µM*	?	-28%	13µM*
Cc1cc(C)c2cc(C#N)c(SCC(=O)Nc3ccc4c(c3)OCO4)nc2c1	1%	?	3%	5%	1%	-7%
O=C(Nc1c2ccccc2nc2ccccc12)C(Cl)(Cl)Cl	i	?	23µM*	?	8%	16µM*
CCn1c(SCC(=O)N2CCN(c3ccccc3)CC2)nc2c([nH]c3ccccc32)c1=O	-2%	i	8.2µM*	5%	-2%	15µM*
CCN(CC)C(=O)C1CCCN(Cc2nc(-c3cccs3)no2)C1 (stereo not drawn)	2%	29	-26%	-3%	11%	6%
CCOc1ccc(OC(=O)c2c(-c3ccccc3Cl)noc2C)cc1	.	.	21µM*	-8%	-5%	?
O=c1c(-c2ccccc2)nc2cnc(Oc3cccc(Cl)c3)nc2n1C[C@H]1CCCO1	.	.	-30%	.	.	-13%
O=[N+]([O-])c1ccc(CNc2ccc(F)cc2)s1	0%	-85*	?	-22%	-15%	-14%
CCOC(=O)c1ccccc1NC1c2ccccc2C(=O)N1c1ccc(C)cn1 (stereo not drawn)	-4%	-6	18µM*	-4%	-12%	?
COc1ccc(OC)c(C2C=C(c3ccc(C)c(C)c3)Nc3nnnn32)c1 (stereo not drawn)	93%	22	2.3µM*	0%	-8%	4.6µM*
CC(C)(C)c1ccc(C(=O)CCCN2CCC(OC(c3ccccc3)c3ccccc3)CC2)cc1	.	.	6µM*	.	.	12µM*
CCOC(=O)C1CCN(S(=O)(=O)c2ccc3c4c2CC(=O)N4CC(C)S3)CC1 (stereo not drawn)	0%	22	?	-8%	-8%	21µM*
O=C(COC(=O)CC1c2ccccc2CCN1S(=O)(=O)c1ccccc1)Nc1ccccc1 (stereo not drawn)	21%	0	21µM*	-4%	-11%	?
O=C(COc1ccccc1C(=O)Nc1ccccc1)NCCCCc1ccccc1	.	.	18µM*	.	.	?
COC(=O)c1c(C)[nH]c(C(=O)OC(C)C(=O)NC2CCCCC2C)c1C (stereo not drawn)	.	0	?	1%	-1%	12µM*
CN(C)c1ccnc(-n2cccc2/C=N/O)c1C#N	2%	-6	-18%	9%	3%	-28%
Cc1cc(OCCCn2ccnc2)cc(C)c1Cl	-2%	1	?	?	-11%	-29%
COc1ccc(N2CCN(CCCNC(=O)Nc3ccccc3Cl)CC2)cc1	.	.	21µM*	?	-33%	?
CCCCn1c(N)c(N(CC(C)C)C(=O)C2=COCCO2)c(=O)[nH]c1=O	4%	12	3%	-4%	-16%	5%
Cc1ccc(C)c(N2N=C(C(=O)OCc3nnc(-c4ccccc4Br)o3)CCC2=O)c1	.	12	-3%	2%	-3%	-3%
CCN(Cc1ccccc1)S(=O)(=O)c1cc(C(=O)NC(C)C2CC3CCC2C3)ccc1OC (stereo not drawn)	0%	-2	15µM*	?	2%	16µM*
CCc1ccc(C(=O)c2cn(CC(=O)Nc3cc(OC)ccc3OC)c3ccc(C)cc3c2=O)cc1	.	.	-17%	-16%	5%	-29%
Cc1cc(C)c(NC(=O)Nc2ccccc2)c(Cl)c1	-2%	14	?	2%	1%	16µM*
Cc1ccc(C(=O)COC(=O)c2cnccn2)cc1	-1%	25	-3%	13%	-1%	10%
CC(C)c1ccc2[nH]c3c(c2c1)CCC/C3=N\NC(=O)c1ccncc1	-6%	-53*	18µM*	-3%	-23%	23µM*
SMILES	S-ASM inh	IL1B secr inh	TDP1 cell noCPT	TGFb inhibitor	HepG2 tox	TDP1 cell CPT
CCc1ccc(NC(=O)C2CCN(S(=O)(=O)c3ccc4c(c3)NC(=O)CO4)CC2)cc1	-18%	?	?	?	-13%	?
COc1cc2c(=O)c(S(=O)(=O)c3ccc(F)cc3)cn(Cc3ccccc3C)c2cc1OC	.	.	18µM*	?	4%	16µM*
CCCCCC(=O)NNC(=S)NC(C)=O	-3%	16	18µM*	10%	-2%	?
CN1CCN(C(=O)/C=C/c2cn(-c3ccccc3)nc2-c2ccc3c(c2)OCCO3)CC1	0%	-62*	-21%	-18%	-13%	-2%
COc1cc2ccccc2ccc1=NO	-4%	?	12µM*	-23%	-12%	16µM*
O=C1NC[C@@H](Cc2cccc3ccccc23)N(CC2CCCCC2)C1=O	1%	?	?	-22%	-25%	?
CC(C)c1ccc(OCC(=O)NCCS(=O)(=O)N2CCN(c3ccc(F)cc3)CC2)cc1	.	.	-18%	-7%	0%	-2%
Cc1cnc(-n2ncc(C(=O)NCCN3CCOCC3)c2-c2cccs2)nc1-c1ccc(F)cc1	.	.	-29%	.	.	9%
CC(=O)Nc1cccc(C(=O)NCc2ccc3c(c2)CCN3C(=O)c2ccc(F)cc2)c1	.	.	16µM*	-26%	-31%	21µM*
Cc1ccccc1N1CCN(C2CCCN(C(=O)c3ccc(Cl)s3)C2)CC1 (stereo not drawn)	0%	-11	?	-18%	-6%	?
Cc1nn(-c2cc(N3CCCC3)ccc2[N+](=O)[O-])c(=O)c2ccccc12	-11%	16	?	-9%	-19%	-21%
COC(=O)[C@@]12CCCN1[C@H](c1ccc(-c3ccc4c(c3)OCO4)cc1)[C@H]1C(=O)N(C)C(=O)[C@H]12	3%	8	?	-10%	-5%	?
CCCCOc1ccc(CC(=O)NOC)cc1	.	.	-11%	-8%	0%	-3%

Bioassay records from PubChem.
